Hits are enriched below; roughly 12% of the tested compounds scored in any of these assays.
JMJD2A Tudor: inhibitors of human JMJD2A Tudor domain | O75164 | AlphaScreen JMJD2A-Tudor / H3K4me3 peptide binding | Potency, µM (top dose mostly 114 µM), most hits filed as inhibitors | 390,000 compounds, 4.4% hits | AID 504339; further: nearly all actives have a fitted effect of over 50% in size
Sfp inh: Sfp phosphopantetheinyl transferase inhibition | Potency, µM, usual class: inhibitors | Biochemical Sfp PPTase activity, qHTS | 310,000 compounds, 3.5% hits | Q9F4F7;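 further: the enzyme is Sfp with the accession as filed and its product quenches rhodamine fluorescence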
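With Hepes-Na pH 7.6 buffer containing 10 mM MgCl2, Sfp (15 nM) modified BHQ-2-YbbR (12.5 uM) using rhodamine-CoA (5 uM). Two reads 30 minutes apart at 525/598 nm yielded each well's rate.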
L3MBTL1 inh: inhibitors of human L3MBTL1; Q9Y468; AlphaScreen L3MBTL1–H3K9me1 peptide binding; Potency, µM (doses to about 57.1 µM), actives largely listed as inhibitors; 230,000 compounds, 0.66% hits; further: nearly all actives have a fitted effect of over 60% in size
Target sequence (Q9Y468 whole entry, looked up): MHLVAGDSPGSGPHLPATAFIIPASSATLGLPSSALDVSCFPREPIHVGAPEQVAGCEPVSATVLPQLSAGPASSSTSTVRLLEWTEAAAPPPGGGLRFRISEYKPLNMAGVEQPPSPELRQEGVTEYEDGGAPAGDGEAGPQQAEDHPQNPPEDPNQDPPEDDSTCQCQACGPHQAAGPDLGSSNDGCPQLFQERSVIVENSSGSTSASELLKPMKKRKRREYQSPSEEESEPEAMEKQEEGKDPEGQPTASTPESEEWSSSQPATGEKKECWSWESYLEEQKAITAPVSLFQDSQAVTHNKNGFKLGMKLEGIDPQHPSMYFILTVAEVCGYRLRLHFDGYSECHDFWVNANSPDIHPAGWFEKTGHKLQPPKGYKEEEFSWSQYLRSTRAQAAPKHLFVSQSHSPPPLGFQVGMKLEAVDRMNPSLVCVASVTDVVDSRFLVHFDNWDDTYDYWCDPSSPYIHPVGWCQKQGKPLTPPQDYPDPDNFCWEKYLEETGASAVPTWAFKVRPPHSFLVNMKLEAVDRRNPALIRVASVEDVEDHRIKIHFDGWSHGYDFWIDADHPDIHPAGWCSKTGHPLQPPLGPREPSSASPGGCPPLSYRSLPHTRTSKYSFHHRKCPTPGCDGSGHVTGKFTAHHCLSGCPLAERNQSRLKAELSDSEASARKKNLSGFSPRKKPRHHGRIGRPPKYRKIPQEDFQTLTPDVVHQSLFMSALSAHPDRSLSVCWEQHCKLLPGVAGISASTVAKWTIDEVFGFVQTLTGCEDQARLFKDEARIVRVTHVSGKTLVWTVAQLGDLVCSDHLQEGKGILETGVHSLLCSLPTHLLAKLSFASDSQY
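Read-out is AlphaScreen signal from streptavidin donor and nickel chelate acceptor beads (10 ug/mL final each) bridging L3MBTL1 (50 nM) and biotinylated K9-monomethylated H3(1-15) peptide (75 nM), after 30 min compound exposure at room temperature.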
G9a inh: blocks human histone lysine methyltransferase G9a. 350,000 compounds, 8.8% hits. AID 504332. Q96KQ7. Potency, µM (titrated, usually from 102 µM), most hits filed as inhibitors. G9a H3K9 monomethylation, AlphaScreen, 2 h; further: nearly all actives have a fitted effect of over 75% in size
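AlphaScreen read-out: biotin-H3K9 peptide (500 nM) methylation by 20 nM enzyme with 20 uM SAM, 2 h at room temperature after 15 min compound preincubation; anti-monomethyl H3K9 antibody plus donor/acceptor beads, 10 min dark.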
BAZ2B inh: inhibitors of human BAZ2B bromodomain | AlphaScreen BAZ2B-H3K14Ac peptide displacement | 360,000 compounds, 4.4% hits | Q9UIF8 | Potency, µM (series often up to 114 µM), usual class: inhibitors; further: nearly all actives have a fitted effect of over 60% in size
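AlphaScreen luminescence quantifies BAZ2B engagement of H3K14Ac peptide; the protein and biotinylated peptide are both at 50 nM final, buffer PBS pH 7.4 with 0.01% Tween-20, all steps at room temperature.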
HP1b binding inh: blocks HP1-beta chromodomain binding to methylated histone tails. AlphaScreen HP1-beta / biotin-H3K9me3 peptide binding. Potency, µM (highest dose often 114 µM), most hits filed as inhibitors. 390,000 compounds, 0.56% hits; further: nearly all actives have a fitted effect of over 70% in size
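Compound inhibition of the preformed complex between 50 nM HP1-beta and 50 nM biotinylated H3K9me3 peptide was read by AlphaScreen. Buffer was PBS pH 7.4 with 0.01% Tween-20. Incubations ran 30 min at room temperature, with 10 ug/mL donor/acceptor beads.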
Numbers stand for hits; i = inactive; ? = inconclusive; nt = no result given; [ ] = dose if it differs, or a comment. The call rests on the fitted dose curve; in most records, active means well fitted curve in the direction sought with a large enough effect; inconclusive means small, poorly fitted or top-dose-only effect, or another doubt; inactive means no such curve, though single readings can be large; an effect the other way counts as inactive or inconclusive.

SMILES	JMJD2A Tudor	Sfp inh	L3MBTL1 inh	G9a inh	BAZ2B inh	HP1b binding inh
Cc1cccc(-c2n[nH]c(=S)n2Cc2ccccc2)c1	40µM	79µM	i	0.71µM	i	i
Cc1cccc(OCc2nnc(SCC(=O)Nc3nccs3)o2)c1	i	i	i	i	79µM	i
O=C(NNc1cccc(Cl)n1)c1ccccc1CC[N+](=O)[O-]	22.4µM	i	i	i	i	i
CCNC(=O)CC1C(=O)N(c2ccc(F)cc2)C(=O)N1Cc1ccc(OC)c(OC)c1 (stereo not drawn)	i	nt	nt	i	i	i
COc1ccc(-c2cn3cccnc3n2)cc1NC(=O)c1ccc(Br)o1	?	?	i	2.8µM	?	i
COc1ccccc1C(=O)NC(CCSC)C(=O)Nc1ccc(C)c(S(=O)(=O)N2CCOCC2)c1 (stereo not drawn)	i	nt	i	nt	nt	i
C/C(=N\Nc1ccc(C(=O)O)cc1)c1ccc(-n2ccnc2)cc1	i	i	i	13µM	i	i
CCCCCC(=O)CC[C@@H]1[C@@H](C/C=C\CCCC(=O)O)[C@@H](O)C[C@H]1O	nt	i	nt	nt	nt	nt
Cc1ccccc1NC(=S)N(C)Cc1cccs1	i	i	nt	i[12.7 µM]	i	i
COc1ccc(NC2CCCN(C(=O)c3ccc(C(C)=O)s3)C2)cc1 (stereo not drawn)	i	i	nt	50µM	i	i
Cc1ccc2c(c1)COc1c3ccc(C(=O)N4CCOCC4)cc3nn1-2	i	i	nt	i[12.7 µM]	i	i
Cc1csc(NC(=O)C(Cc2ccccc2)n2cccc2)n1 (stereo not drawn)	?	i	?	45µM	?	i
CC(=O)C1=C(O)C(=O)N(Cc2cccnc2)C1c1ccccc1 (stereo not drawn)	i	i	i[11.4 µM]	?	i	i
CCc1ccc(CN(Cc2cn[nH]c2-c2ccc(OC)cc2)C(=O)Nc2cc(Cl)ccc2OC)cc1	i	nt	nt	i	i	i
S=c1nccc(-c2ccc3c(c2)CCO3)[nH]1	i	i	nt	40µM	i	i
Cn1cnc2cc(NCc3ccccc3Cl)ccc21	?	i	nt	50.1µM	i	i
CCOc1ccc(CCNC(=O)c2cn(C)c3ccc(S(=O)(=O)N4CCCCCC4)cc3c2=O)cc1OCC	i	nt	nt	i	nt	i
CCOc1ccc2nc(N(CCCN(C)C)C(=O)c3ccc4c(c3)CCCC4)sc2c1	?	i	nt	45µM	?	i
Cc1cccc(Cn2c(C)c(CNC3CCCCC3)c(C(=O)O)c2C)c1	i	nt	nt	i	i	i
O=C(Nc1ccc(F)cc1)c1ccc2c(c1)S(=O)(=O)N=C1CCCCCN12	i	nt	i	i[12.7 µM]	i	i
CCc1ccc(S(=O)(=O)N(C(=O)Oc2ccccc2)c2ccc3oc(C)c(C(=O)OC)c3c2)cc1	i	nt	nt	i	i	i
O=C(CCN1C(=O)/C(=C\c2ccccc2F)SC1=S)Nc1ccc(C(=O)O)c(O)c1	nt	i	nt	79µM	?	nt
CC1CCN(C(=S)c2cn(Cc3cccc(F)c3)c3ccccc23)CC1	i	i	i	i	?	i
CC(C)CC(=O)NC(=S)NNC(=O)c1ccc(NC(=O)C2CCCCC2)cc1	i	i	i	?	?	i
CCOc1nc2ccccc2cc1/C=C/C(=O)O	i	i	i	50.1µM	i	i
SMILES	JMJD2A Tudor	Sfp inh	L3MBTL1 inh	G9a inh	BAZ2B inh	HP1b binding inh
O=C(C1CCN(Cc2ccc(F)cc2)CC1)N1CCN(C/C=C/c2ccccc2)CC1	20µM	i	nt	50µM	50µM	?
Cc1ccc(OCCOCCN(C)C)c(Cl)c1	39.8µM	i	i	8.91µM	79.4µM	?
COC(=O)c1cc(NC(=S)N2CCN(C(=O)C3CCCO3)CC2)cc(C(=O)OC)c1 (stereo not drawn)	i	i	i	i	i	i
CC(C)CC(=O)NCC1(N(C)C)CCCCC1	i	nt	nt	i	i	i
CCC(C)Sc1oc(-c2ccco2)nc1S(=O)(=O)c1ccc(Cl)cc1 (stereo not drawn)	i	nt	nt	i	i	i
O=C1/C(=C\c2cccnc2)Sc2ccccc21	79µM	i	i	i	i	i
COc1ccc(CCC(C)Nc2cccc(F)c2)cc1 (stereo not drawn)	i	45µM	i	?	i	i
CC1CCN(c2nc(Cl)nc(Nc3ccc([N+](=O)[O-])cc3)n2)CC1	?	i	i	45µM	?	i
O=Cc1c(-c2ccccc2)nc2ccccn12	i[11.4 µM]	i	i	i	i	i
CCc1cc(-c2n[nH]c(=S)n2Cc2ccccc2)cs1	56.2µM	i	nt	?	i	i
Nc1nc(Nc2cccc(F)c2)nc2ccccc12	i	i	i	56µM	?	i
COc1cc(OC)cc(C(=O)NCc2n[nH]c(=S)n2-c2ccccc2)c1	7.9µM	89µM	i	i[0.0925 µM]	i	i
COc1cccc(C(=O)NCc2nc(-c3ccccc3)no2)c1OC	i	nt	nt	i	i	i
CCOC(=O)c1cc(-c2ccc(OC)cc2)n(CCC(=O)NC2CCCCC2)c1C	i	nt	nt	i	i	i
O=c1c2ccccc2sn1-c1ccc(Cl)c(S(=O)(=O)N2CCOCC2)c1	14.1µM	nt	nt	nt	nt	?

Bioassay records deposited in PubChem by National Center for Advancing Translational Sciences (NCATS).
